Experimental data reported in PubChem BioAssay (EPA / NIEHS).
Results filed as inconclusive are left out. Calls of active or inactive are those of the source. The calls were made as follows: active = hit-call score of the fitted dose curve at least 0.9, where 1 is the maximum; inconclusive = response in the unintended direction; inactive = score below 0.9.

How the values were obtained:
[1] = molecular target: Cellular tumor antigen p53 (Homo sapiens) (UniProt P04637); experiment: TOX21_p53_BLA_p2_ratio: Tox21 HCT-116 p53 Agonism Beta-lactamase Assay, Ratio, Phase 2 (AID 2283592)
Sequence of Cellular tumor antigen p53 (Homo sapiens) (P04637 whole entry, looked up): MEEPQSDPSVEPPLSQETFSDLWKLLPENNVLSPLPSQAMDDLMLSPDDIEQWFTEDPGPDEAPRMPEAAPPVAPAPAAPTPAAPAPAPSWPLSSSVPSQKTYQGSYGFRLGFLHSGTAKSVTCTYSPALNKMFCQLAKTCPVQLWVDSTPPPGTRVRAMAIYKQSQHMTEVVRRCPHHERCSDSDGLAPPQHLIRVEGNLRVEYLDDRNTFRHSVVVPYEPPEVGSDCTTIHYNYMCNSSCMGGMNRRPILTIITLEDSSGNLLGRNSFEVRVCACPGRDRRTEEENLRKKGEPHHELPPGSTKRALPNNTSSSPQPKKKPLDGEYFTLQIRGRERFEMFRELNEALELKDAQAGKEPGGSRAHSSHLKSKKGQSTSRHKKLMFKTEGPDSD
Method in brief: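 Cleaved-to-uncleaved substrate ratio (460 vs 530 nm) measured in HCT116 cells with an inducible beta-lactamase reporter linked to p53 activity. Compounds incubated 16 h at 37C before 2 h room-temperature CCF4-AM loading.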

[2] = TOX21_p53_BLA_p5_viability: Viability Assessment in the Tox21 HCT-116 p53 Agonism Beta-lactamase Assay, Phase 5 (AID 2283600)
Method in brief: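 Viability is taken from cellular ATP content, measured by luciferase luminescence in the same wells after the beta-lactamase ratio read. Cells are seeded at 4000 per well and exposed to DMSO-dissolved compounds, diluted 217-fold, for 16 h.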

[3] = molecular target: Cellular tumor antigen p53 (Homo sapiens) (UniProt P04637); experiment: TOX21_p53_BLA_p4_ratio: Tox21 HCT-116 p53 Agonism Beta-lactamase Assay, Ratio, Phase 4 (AID 2283601)
Method in brief: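 HCT-116 p53 beta-lactamase reporter cells (4000/well) preincubated 5 h, then compound (217-fold dilution of DMSO stock) for 16 h at 37C. CCF4-AM substrate added 2 h at room temperature; 460/530 nm emission ratio fitted upward versus DMSO.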

[4] = TOX21_p53_BLA_p3_viability: Viability Assessment in the Tox21 HCT-116 p53 Agonism Beta-lactamase Assay, Phase 3 (AID 2283593);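 also: cells exposed to compound for 16 h before reading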
Method in brief: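 HCT116 cells, 4000/well, dosed 5 h after plating by pin transfer (217-fold dilution from DMSO stock) and incubated 16 h at 37C, 5% CO2. Viability read as ATP luminescence with CellTiter-Glo after 30 min at room temperature.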

[5] = molecular target: Cellular tumor antigen p53 (Homo sapiens) (UniProt P04637); experiment: TOX21_p53_BLA_p3_ratio: Tox21 HCT-116 p53 Agonism Beta-lactamase Assay, Ratio, Phase 3 (AID 2283596)
Method in brief: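 Cells were seeded at 4000/well, rested 5 h at 37C, then dosed with DMSO compound solutions (217-fold dilution) for 16 h. CCF4-AM substrate was loaded for 2 h at room temperature, and the 460/530 nm emission ratio was fitted for gain of signal versus DMSO.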

[6] = TOX21_p53_BLA_p4_viability: Viability Assessment in the Tox21 HCT-116 p53 Agonism Beta-lactamase Assay, Phase 4 (AID 2283597);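 also: hits lower the luminescence signal meaning cytotoxicity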
Method in brief: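 Viability is taken as cellular ATP: after 16 h compound exposure of HCT116 cells and a 2 h room-temperature CCF4-AM substrate step, CellTiter-Glo reagent is added and luminescence is measured 30 min later.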

[7] = molecular target: Cellular tumor antigen p53 (Homo sapiens) (UniProt P04637); experiment: TOX21_p53_BLA_p5_ratio: Tox21 HCT-116 p53 Agonism Beta-lactamase Assay, Ratio, Phase 5 (AID 2283599)
Method in brief: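 HCT-116 p53-bla cells (4000/well) plated 5 h, dosed with compound (217-fold DMSO dilution) for 16 h at 37 C; CCF4-AM substrate 2 h at room temperature. Activity is the 460/530 nm emission ratio (405 nm excitation), fitted in gain-of-signal direction versus DMSO.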

Measured: outcome

C[C@@H](O)[C@H]1C(=O)N2C(C(=O)O)=C([C@H]3CCCO3)S[C@H]12
inactive: [1] | [2] | [3]

N[C@@H](CSCCCO)C(=O)O
inactive: [4] | [5] | [6] | [7] | [2] | [3]

CC[C@@H](N)CO
inactive: [4] | [5] | [6] | [7]

CC(=O)CC(=O)Nc1ccc(S(=O)(=O)O)cc1
inactive: [4] | [5] | [6] | [7] | [3]

CCCOC(=O)c1ccc(N)cc1
inactive: [1] | [3]

CCOC(=O)C(Br)c1ccccc1 (stereo not drawn)
inactive: [1] | [3]

NCc1ccc(S(N)(=O)=O)cc1
inactive: [4] | [5] | [6] | [7] | [2]

CC(C)(C)NCC(O)COc1cccc2c1CCC(=O)N2 (stereo not drawn)
inactive: [1] | [3]

Cc1cc(O)c(Cl)cc1C
inactive: [4] | [5] | [6] | [7] | [2]

CN(C)C(=O)Oc1ccc[n+](C)c1
inactive: [4] | [5] | [6] | [7] | [2] | [3]

C=C(C)C(=O)OCCOCC
inactive: [4]

O=C(O)CC/C=C\CC[C@@H]1[C@@H](N2CCCCC2)[C@@H](O)C[C@@H]1OCc1ccc(-c2ccccc2)cc1
inactive: [4] | [5]

Cc1ccc(N)nc1
inactive: [4] | [5] | [6] | [7] | [2] | [3]

CC1(C)CC(O)CC(C)(C)N1
inactive: [1] | [3]

O=[N+]([O-])c1cc([N+](=O)[O-])c2ccc(S(=O)(=O)O)cc2c1O
inactive: [4]

O=C(/C=C/c1ccc(O)c(O)c1)O[C@@H](C(=O)O)[C@@H](OC(=O)/C=C/c1ccc(O)c(O)c1)C(=O)O
inactive: [4] | [5] | [6] | [7] | [2] | [3]
